The results in this text go back to PubChem BioAssay AID771 (SRMLSC, 2007).

Among all 3,300 compounds or so, about 55 (2%) were called active.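 Rule for the calls: active = growth inhibition above 90%, meaning viable cell count by imaging cut by more than 90% versus vehicle controls; inactive = growth inhibition below 90%.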 Only a selection was taken, and actives are over-represented in it overall.

The assay in a line: HT29 colon tumor cell growth inhibition, primary screen, imaging, high content imaging, 48 h, CellTiter-Glo (AID 771).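 For condensed nuclei: condensed means Hoechst nuclear area under control median minus 1.5 SD.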 To be noted: HCS imaging cell count, at 10 µM, stronger effect = higher value; for condensed nuclei: measured here: percent cells with condensed nuclei.
[1] abbreviates: measured here: ATP CellTiter-Glo viability inhibition.

Take `CC[C@@H](CO)NC(=O)[C@@H]1C=C2c3cccc4c3c(cn4C)C[C@H]2N(C)C1`: the growth inhibition was 12.4% (inactive) and the condensed nuclei worked out at 0.97%.
Taken in the same sequence, the figures for `Cc1c2ccncc2c(C)c2c1[nH]c1ccccc12` were 97% (active) and 22.4%.
In the case of `CC1(c2ccccc2)NCCN2C(=O)CSC21` (stereo not given), the growth inhibition was -10.3% (inactive) and the condensed nuclei stood at 1.47%. In addition, the growth inhibition under setting [1] stood at -1.15%.
Turning to `CN1C[C@H](CNC(=O)OCc2ccccc2)C[C@@H]2c3cccc4c3c(cn4C)C[C@H]21`, the growth inhibition is 93.2% (active) and the condensed nuclei came out at 18.1%.
With `COCCOC(=O)c1c(N)n(Cc2ccco2)c2nc3ccccc3nc12`, the growth inhibition was -45.9% (inactive) and the condensed nuclei was determined as 3.74%. The growth inhibition under setting [1] came out at -19.7%.
Taken in the same sequence, the figures for `Cc1ccc(C)c(C2(O)CC(C)N(C)CC2C)c1` (stereo not given) were -0.27% (inactive), 2.34% and 1.07%.
Taken in the same sequence, the figures for `Nc1c(C(=O)NCc2ccco2)c2nc3ccccc3nc2n1Cc1ccc(F)cc1` were 34.1% (inactive), 1.57% and 32.2%.
For `Nc1c(C(=O)NCc2ccco2)c2nc3ccccc3nc2n1CCN1CCCCC1`, in that order: 96.7% (active), 15.6% and 86.4%.
With `CCOC(=O)[C@@]1(C#N)[C@@H]2C=CC(C(N)=O)=CN2[C@@H](C(N)=O)[C@@H]1c1cccc(Cl)c1`, the growth inhibition is 1.36% (inactive) and the condensed nuclei is 1.63%. The growth inhibition under setting [1] amounted to -5.1%.
Take `CC1(C)CC(=O)C(C=NCCN2CCN(C(=O)Cc3ccc(F)cc3)CC2)=C(O)C1`: the growth inhibition was 44.1% (inactive) and the condensed nuclei came to 1.29%. Also, the growth inhibition under setting [1] is 0.25%.
`c1ccc2c(c1)[nH]c1cnccc12`: the growth inhibition is -8.76% (inactive) and the condensed nuclei turned out to be 2.05%.
For `CC(C)[C@@]1(NC(=O)[C@@H]2C[C@@H]3c4cccc5[nH]cc(c45)C[C@H]3N(C)C2)O[C@@]2(O)[C@@H]3CCCN3C(=O)[C@H](Cc3ccccc3)N2C1=O`, in that order: 88.7% (inactive) and 10.3%.
As for `CCOc1ccc(-n2c(O)c(C=NCCN3CCNCC3)c(=O)[nH]c2=O)cc1`, the growth inhibition is 46.2% (inactive) and the condensed nuclei amounted to 2.45%. Moreover, the growth inhibition under setting [1] is -8.84%.
Taken in the same sequence, the figures for `O=C(Nc1ccncc1)c1c(O)c2ccccc2n(Cc2ccccc2)c1=O` were -29.4% (inactive), 1.56% and -27.2%.
Taken in the same sequence, the figures for `COc1ccccc1-n1c(O)c(C=NCCCn2ccnc2)c(=O)[nH]c1=O` were -20.9% (inactive), 3.63% and 8.58%.
